Test results: PubChem BioAssay (EPA / NIEHS)
Results filed as inconclusive are left out. The source made the active and inactive calls. Rule for the calls, unless noted: active = hit-call score of the fitted dose curve at least 0.9, where 1 is the maximum; inconclusive = response in the unintended direction; inactive = score below 0.9.

How the values were obtained:
[1] = molecular target: Estrogen receptor (Homo sapiens) (UniProt P03372); assay: OT_ERa_GFPERaERE_0120: Odyssey Thera (OT) 2-hour HeLa Transcription Induction Assay for Estrogen Receptor (AID 2283382)
Estrogen receptor (Homo sapiens), sequence (P03372 whole entry, looked up): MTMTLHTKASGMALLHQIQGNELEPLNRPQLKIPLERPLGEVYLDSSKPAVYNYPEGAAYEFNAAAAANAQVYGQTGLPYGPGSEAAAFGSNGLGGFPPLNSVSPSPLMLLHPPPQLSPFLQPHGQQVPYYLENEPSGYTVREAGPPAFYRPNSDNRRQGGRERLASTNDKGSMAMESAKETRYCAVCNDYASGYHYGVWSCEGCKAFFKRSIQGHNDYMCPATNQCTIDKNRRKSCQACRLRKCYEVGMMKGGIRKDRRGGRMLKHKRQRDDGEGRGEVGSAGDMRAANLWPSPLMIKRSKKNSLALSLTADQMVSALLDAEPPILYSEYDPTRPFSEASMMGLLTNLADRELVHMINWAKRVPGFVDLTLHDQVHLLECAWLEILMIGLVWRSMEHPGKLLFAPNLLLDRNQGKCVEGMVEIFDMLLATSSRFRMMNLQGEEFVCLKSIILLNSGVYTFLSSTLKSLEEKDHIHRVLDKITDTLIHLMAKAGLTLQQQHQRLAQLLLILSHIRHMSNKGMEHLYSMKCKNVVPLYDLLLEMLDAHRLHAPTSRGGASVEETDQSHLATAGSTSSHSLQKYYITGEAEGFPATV
Method in brief: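 Measures ESR1 pathway reporter gain-of-signal in HeLa cells after a 2-hour treatment, detected as fluorescent protein induction by microscopy, DMSO as baseline.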

[2] = molecular target: Bile acid receptor (Homo sapiens) (UniProt Q96RI1); assay: OT_FXR_FXRSRC1_1440: Odyssey Thera (OT) 24-hour HEK293T Protein-Complementation Assay for Farnesoid X receptor/SRC-1 Co-activator (AID 2283384)
Bile acid receptor (Homo sapiens), sequence (Q96RI1 whole entry, looked up, the tested form may be a part): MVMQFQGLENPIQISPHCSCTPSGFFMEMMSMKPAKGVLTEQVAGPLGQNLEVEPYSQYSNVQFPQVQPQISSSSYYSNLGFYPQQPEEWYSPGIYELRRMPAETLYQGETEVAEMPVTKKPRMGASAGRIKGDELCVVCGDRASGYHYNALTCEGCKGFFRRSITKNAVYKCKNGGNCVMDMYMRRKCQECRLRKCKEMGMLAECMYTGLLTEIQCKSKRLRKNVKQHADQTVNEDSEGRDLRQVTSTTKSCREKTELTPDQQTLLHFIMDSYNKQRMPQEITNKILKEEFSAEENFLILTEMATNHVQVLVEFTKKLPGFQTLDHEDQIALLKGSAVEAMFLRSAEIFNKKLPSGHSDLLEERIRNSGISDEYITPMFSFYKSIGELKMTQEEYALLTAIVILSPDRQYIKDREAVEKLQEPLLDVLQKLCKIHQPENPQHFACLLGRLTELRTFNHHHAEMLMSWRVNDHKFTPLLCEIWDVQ
Method in brief: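 Cell-based binding reporter: interaction of FXR with SRC-1 brings reporter fragments together, giving a fluorescence signal read 24 h after dosing of HEK293T cells.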

[3] = molecular target: Peroxisome proliferator-activated receptor gamma (Homo sapiens) (UniProt P37231); assay: OT_PPARg_PPARgSRC1_0480: Odyssey Thera (OT) 8-hour Protein-Complementation Assay for Peroxisome Proliferator-activated Receptor Gamma / SRC-1 Co-activator (AID 2283387);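 note: nuclear to cytoplasmic split Venus YFP fluorescence ratio reporting PPARg SRC-1 interaction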
Peroxisome proliferator-activated receptor gamma (Homo sapiens), sequence (P37231 whole entry, looked up, the tested form may be a part): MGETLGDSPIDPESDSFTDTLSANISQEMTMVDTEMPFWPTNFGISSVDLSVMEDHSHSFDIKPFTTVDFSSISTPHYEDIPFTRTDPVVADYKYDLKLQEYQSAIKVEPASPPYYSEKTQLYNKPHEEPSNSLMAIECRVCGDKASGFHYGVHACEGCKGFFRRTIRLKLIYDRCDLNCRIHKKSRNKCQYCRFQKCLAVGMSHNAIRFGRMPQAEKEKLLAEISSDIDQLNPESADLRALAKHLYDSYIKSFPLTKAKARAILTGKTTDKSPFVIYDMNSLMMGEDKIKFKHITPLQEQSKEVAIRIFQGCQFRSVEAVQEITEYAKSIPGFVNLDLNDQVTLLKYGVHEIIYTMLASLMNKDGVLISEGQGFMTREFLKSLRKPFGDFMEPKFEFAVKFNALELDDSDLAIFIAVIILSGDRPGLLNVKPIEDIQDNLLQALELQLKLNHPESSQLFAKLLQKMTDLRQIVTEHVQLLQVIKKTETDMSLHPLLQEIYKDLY
Method in brief: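 Protein-fragment complementation of split Venus YFP reports PPARg/SRC-1 interaction in HEK293T (transfected 48 h before treatment), exposed 8 h. Readout: N/C fluorescence ratio at 488 nm from imaging, Draq5 for segmentation, positive fit relative to DMSO.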

[4] = molecular target: Peroxisome proliferator-activated receptor gamma (Homo sapiens) (UniProt P37231); assay: OT_PPARg_PPARgSRC1_1440: Odyssey Thera (OT) 24-hour Protein-Complementation Assay for Peroxisome Proliferator-activated Receptor Gamma/ SRC-1 Co-activator (AID 2283388);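 note: nuclear to cytoplasmic ratio of reconstituted Venus YFP fluorescence in fixed imaged cells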
Method in brief: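 Protein-fragment complementation between PPARg and coactivator SRC-1 was measured by fluorescence imaging in transiently transfected HEK293T cells after 24 h treatment. Signal was quantified as N/C ratio in the 488 nm channel, with DMSO as negative control.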

[5] = ATG_XTT_Cytotoxicity: Cytotoxicity Assessment in the Attagene TRANS-FACTORIAL HepG2 Assay (AID 2283584)
Method in brief: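 Cells: human HepG2, transiently transfected with MRTU reporter constructs. Exposure 24 h. Readout: XTT, cell number. Baseline/neg ctrl DMSO; loss-of-signal scored.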

[6] = TOX21_p53_BLA_p2_viability: Viability Assessment in the Tox21 HCT-116 p53 Agonism Beta-lactamase Assay, Phase 2 (AID 2283591);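 note: compound exposure lasted 16 h at 37 °C; actives lower the ATP signal meaning cytotoxicity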
Method in brief: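 HCT-116 p53-bla cells (4000/well) rested 5 h at 37C, then received compounds in DMSO (217-fold dilution) for 16 h at 37C, 5% CO2. After the CCF4 read, CellTiter-Glo was added; ATP luminescence was read after 30 min at room temperature.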

[7] = molecular target: Bile acid receptor (Homo sapiens) (UniProt Q96RI1); assay: OT_FXR_FXRSRC1_0480: Odyssey Thera (OT) 8-hour HEK293T Protein-Complementation Assay for Farnesoid X receptor/SRC-1 Co-activator (AID 2283383)
Method in brief: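 Co-activator recruitment to FXR was measured in living HEK293T cells, where interaction of the two fused partners restored an active fluorescent reporter. Signal gain after 8 h treatment was referenced to DMSO.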

[8] = molecular target: Retinoic acid receptor RXR-alpha (Homo sapiens) (UniProt P19793); assay: OT_NURR1_NURR1RXRa_1440: Odyssey Thera (OT) 24-hour HEK293T Protein Complementation Assay for Nurr1/retinoid X receptor (RXR) (AID 2283386)
Retinoic acid receptor RXR-alpha (Homo sapiens), sequence (P19793 whole entry, looked up, the tested form may be a part): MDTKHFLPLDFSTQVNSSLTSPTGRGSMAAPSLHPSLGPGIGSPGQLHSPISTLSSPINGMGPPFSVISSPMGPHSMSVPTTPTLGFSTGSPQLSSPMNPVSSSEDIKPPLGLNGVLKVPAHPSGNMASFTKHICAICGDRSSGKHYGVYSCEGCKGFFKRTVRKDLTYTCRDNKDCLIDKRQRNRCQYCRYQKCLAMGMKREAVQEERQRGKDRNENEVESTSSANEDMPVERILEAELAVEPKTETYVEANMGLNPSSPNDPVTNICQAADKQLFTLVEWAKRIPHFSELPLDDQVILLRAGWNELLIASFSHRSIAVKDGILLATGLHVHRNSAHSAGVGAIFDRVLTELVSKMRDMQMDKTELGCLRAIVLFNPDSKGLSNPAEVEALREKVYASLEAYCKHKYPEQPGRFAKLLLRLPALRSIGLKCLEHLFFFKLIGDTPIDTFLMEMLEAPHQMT
Method in brief: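 Measured as fluorescence from a reconstituted split reporter, this 24 h HEK293T complementation assay scores compound-induced gain of Nurr1/RXRα association relative to DMSO.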

[9] = molecular target: Retinoic acid receptor RXR-alpha (Homo sapiens) (UniProt P19793); assay: OT_NURR1_NURR1RXRa_0480: Odyssey Thera (OT) 8-hour HEK293T Protein Complementation Assay for Nurr1/retinoid X receptor (RXR) (AID 2283385)
Method in brief: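 Compounds are applied to HEK293T cells carrying Nurr1 and RXRα linked to reporter fragments. After 8 h, fluorescence intensity reports heterodimer formation, with DMSO as baseline.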

[10] = CEETOX_H295R_11DCORT: CeeTox H295R High-throughput Steroidogenesis Assay for 11-Deoxycortisol (11DCORT) (AID 2283432; active = hit-call score of the fitted dose curve at least 0.9, where 1 is the maximum; inactive = score below 0.9); details: actives raise or lower the signal
Method in brief: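 Human adrenal H295R cells were prestimulated with 10 uM forskolin for 48 h, then exposed to test chemical (0.1% DMSO final) for 48 h. Medium 11-deoxycortisol was quantified by MTBE extraction and HPLC-MS/MS; bidirectional fitting relative to DMSO.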

[11] = CEETOX_H295R_OHPREG: CeeTox H295R High-throughput Steroidogenesis Assay for OH-Pregnenolone (OHPREG) (AID 2283434; active = hit-call score of the fitted dose curve at least 0.9, where 1 is the maximum; inactive = score below 0.9); details: actives raise or lower the signal
Method in brief: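 Human adrenal H295R cells were prestimulated 48 h with 10 uM forskolin, then exposed 48 h to chemical in 0.1% DMSO. Medium 17alpha-hydroxypregnenolone was quantified by HPLC-MS/MS after MTBE extraction; bidirectional fitting versus DMSO baseline.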

[12] = CEETOX_H295R_OHPROG: CeeTox H295R High-throughput Steroidogenesis Assay for OH-Progesterone (OHPROG) (AID 2283435; active = hit-call score of the fitted dose curve at least 0.9, where 1 is the maximum; inactive = score below 0.9); details: actives raise or lower the signal
Method in brief: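 Secreted 17alpha-hydroxyprogesterone is read by tandem MS from media of forskolin-primed H295R cells dosed with chemical for 48 h. Activity is fitted in both directions against DMSO baseline; cytotoxic concentrations are re-tested diluted.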

[13] = CEETOX_H295R_CORTIC: CeeTox H295R High-throughput Steroidogenesis Assay for Corticosterone (CORTIC) (AID 2283437; active = hit-call score of the fitted dose curve at least 0.9, where 1 is the maximum; inactive = score below 0.9;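 note: corticosterone secreted into medium quantified by mass spectrometry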); details: actives raise or lower the signal
Method in brief: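 H295R cells were prestimulated 48 h with 10 uM forskolin, then exposed 48 h to test chemical in 0.1% DMSO. Medium corticosterone was MTBE-extracted and quantified by HPLC-MS/MS; bidirectional fit versus DMSO baseline.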

[14] = CEETOX_H295R_DOC: CeeTox H295R High-throughput Steroidogenesis Assay for DOC (AID 2283439; active = hit-call score of the fitted dose curve at least 0.9, where 1 is the maximum; inactive = score below 0.9); details: actives raise or lower the signal
Method in brief: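 Secreted DOC was quantified from H295R media by HPLC-MS/MS after 48 h chemical exposure following 48 h forskolin (10 uM) prestimulation. Values were fitted in both directions relative to DMSO, the negative control and baseline.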

[15] = CEETOX_H295R_ESTRADIOL: CeeTox H295R High-throughput Steroidogenesis Assay for Estradiol (AID 2283440; active = hit-call score of the fitted dose curve at least 0.9, where 1 is the maximum; inactive = score below 0.9;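 note: estradiol secreted into medium quantified by LC-MS/MS after dansyl derivatisation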); details: actives raise or lower the signal
Method in brief: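 Estradiol secreted into the medium was measured by tandem mass spectrometry after liquid-liquid extraction and dansylation. Human H295R cells had been forskolin-primed (10 uM, 48 h) before a 48 h chemical exposure with 0.1% DMSO.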

[16] = CEETOX_H295R_ESTRONE: CeeTox H295R High-throughput Steroidogenesis Assay for Estrone (AID 2283441; active = hit-call score of the fitted dose curve at least 0.9, where 1 is the maximum; inactive = score below 0.9;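 note: estrone secreted into medium measured by LC-MS/MS after dansyl derivatization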); details: actives raise or lower the signal
Method in brief: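 H295R cells; 48 h forskolin (10 uM) prestimulation; 48 h compound exposure, 0.1% DMSO final. Medium estrone: MTBE extraction, dansyl derivatization, HPLC-MS/MS. Bidirectional fit vs DMSO.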

[17] = CEETOX_H295R_PROG: CeeTox H295R High-throughput Steroidogenesis Assay for Progesterone (PROG) (AID 2283442; active = hit-call score of the fitted dose curve at least 0.9, where 1 is the maximum; inactive = score below 0.9); details: actives raise or lower the signal
Method in brief: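 Steps: seed H295R cells and let them adhere overnight; prime 48 h with 10 uM forskolin; dose with compound in DMSO at 0.1% final for 48 h; extract medium steroids with MTBE; measure progesterone by LC-MS/MS. MTT viability was run in the same wells.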

Measured: AC50

NC(=O)N=NC(N)=O
active: [1] 12.1 µM
inactive: [2] | [3] | [4] | [5] | [6]

CCCCOCCOC(=O)COc1nc(Cl)c(Cl)cc1Cl
inactive: [1] | [7] | [2] | [8] | [3] | [4]

CCCCCCCC/C=C\CCCCCCCC(=O)OCCO
active: [9] 38.4 µM | [8] 38.7 µM
inactive: [1] | [3] | [4] | [5]

C=C[Si](C)(C)O[Si](C)(C)C=C
inactive: [1] | [9] | [8] | [3] | [4] | [5] | [6]

CNC(=S)NN
inactive: [1] | [8] | [3] | [4] | [5]
active: [9] 50 µM

CC(CC=O)CCCC(C)(C)O (stereo not drawn)
inactive: [1] | [9] | [8] | [3] | [4] | [5]

Cn1c([N+](=O)[O-])cnc1COC(N)=O
inactive: [1] | [9] | [8] | [3] | [4] | [5] | [6]

O=c1cc(-c2ccccc2)oc2ccccc12
inactive: [1] | [9] | [8] | [3] | [4] | [5]

CCOC(=O)CC
inactive: [1] | [7] | [2] | [8] | [3] | [4] | [5] | [6]

CN(C)c1ccc(C(=N)c2ccc(N(C)C)cc2)cc1
active: [9] 27.7 µM | [8] 26.7 µM | [3] 30.6 µM | [4] 28.7 µM | [11] 3.27 µM
not listed: [2] | [7]
inactive: all other assays above

O=C(O)CCCC[C@@H]1SC[C@@H]2NC(=O)N[C@@H]21
inactive: [1] | [9] | [8] | [3] | [4] | [5]

Cc1ccc(C(C)(C)C)cc1
inactive: [1] | [9] | [8] | [3] | [4]

O=C(OCC1CCC2OC2C1)C1CCC2OC2C1 (stereo not drawn)
inactive: [1] | [9] | [8] | [3] | [4] | [5] | [6]

CO[Si](OC)(OC)c1ccccc1
inactive: [1] | [9] | [8] | [3] | [4]

CC(=O)[C@H]1[C@H](C#N)C[C@H]2[C@@H]3CC=C4C[C@@H](O)CC[C@]4(C)[C@H]3CC[C@@]21C
inactive: [1] | [7] | [2] | [8] | [3] | [4] | [6]
